From PubChem BioAssay (NCI)
This is part of a sample that, as a whole, favours compounds with a hit. Of some 83,000 tested, about 20% had one in any assay.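 A percent growth of 40 corresponds to 60% growth inhibition; 0 means no net growth; -100 means all cells died. Active threshold: below 10.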 Active and inactive are the calls of the source.

The compounds below were run on NCI/ADR-RES ovarian (assay: NCI-60 one-dose screen, 48 h (100 = growth as untreated, 0 = no growth, -100 = all killed)). Settings: 10 µM unless noted.

Row | Compound | growth
1 | COc1ccc(C2SCC(=O)N2NC(=O)c2ccc(NC(=O)c3ccccn3)cc2)cc1OC (configuration not stated) | 105% (inactive)
2 | O=C(O)c1cn(C2CC2)c2cc(N3CCN(S(=O)(=O)c4ccc(Cl)c(Cl)c4)CC3)c(F)cc2c1=O | 53.5% (inactive)
3 | COc1ccc(/C=C/C(=O)c2ccc(B(O)O)cc2)cc1O | 92.3% (inactive)
4 | O=C(Nc1ccc(OCc2nnc(-c3ccc(Cl)cc3)o2)c(F)c1)Nc1ccc(Cl)c(Cl)c1 | 65.2% (inactive)
5 | COc1cc(/C=C2\C=C(c3ccc(F)cc3)N(Cc3ccccc3)C2=O)cc(OC)c1OC | 62.1% (inactive)
6 | Cc1cc(C)c(NC(=O)c2sc3nc4c(cc3c2N)CN(Cc2ccccc2)CC4)c(C)c1 | 18.5% (inactive)
7 | COc1cccc(-c2nc3sccn3c2-c2ccnc(NCCCNS(=O)(=O)c3ccccc3)n2)c1 | 23.1% (inactive)
8 | COc1cc(NCCN=C(N)NC(N)=NC(C)C)c2ncccc2c1 | 99.4% (inactive)
9 | Cc1ccc(Nc2ncnc3c2sc2ncccc23)cc1 | 98.8% (inactive)
10 | COc1cccc(/C=C2\SC(N3CCN(c4ccccn4)CC3)=NC2=O)c1 | 103% (inactive)
11 | CCOC(=O)C1=C(CSC(=S)N(C2CCCCC2)C2CCCCC2)N(C)C(=O)NC1c1ccccc1 (configuration not stated) | 64% (inactive)
12 | CC(C)C[C@H](NC(=O)[C@@H](Cc1ccccc1)n1ccc(Nc2ccccc2)cc1=O)B(O)O | 75% (inactive)
13 | COc1cccc(-c2nc3sccn3c2-c2ccnc(NCCCNS(=O)(=O)c3ccc(F)cc3)n2)c1 | 15.5% (inactive)
14 | O=S(=O)(NCCCNc1nccc(-c2c(-c3ccccc3)nc3sccn23)n1)c1ccc(F)cc1 | 22.4% (inactive)
15 | Nc1c(C(=O)Nc2ccccc2)sc2nc3c(cc12)CCCCC3 | 2.18% (active)
16 | Cc1cc(Nc2nc(C(=O)Nc3ccccc3)nc3ccccc23)n[nH]1 | 44.2% (inactive)
17 | CCCCCCCCCCCCCCCCC(Br)C(=O)O (configuration not stated) | 110% (inactive)
18 | COc1ccc(/C=C2\C(=O)N(C(=O)c3csc(NC(C)=O)n3)N=C2C)cc1 | 105% (inactive)
19 | COc1ccc(-c2nc3sccn3c2-c2ccnc(NCCCNS(=O)(=O)c3ccc4ccccc4c3)n2)cc1 | 53.5% (inactive)

Row | Compound | growth
20 | CC[C@]1(O)C[C@@H]2CN(Cc3c([nH]c4ccccc34)[C@@](C(=O)OC)(c3cc4c(cc3OC)N(C)[C@H]3[C@@](O)(C(=O)OC)[C@H](OC(C)=O)[C@]5(CC)[C@@H]6C[C@@H]6CN6CC[C@]43[C@@H]65)C2)C1 | 93.8% (inactive)
21 | CN=S(=O)(NC(=O)c1ccc(Cl)cc1Cl)c1ccc(Br)s1 (configuration not stated) | 99.3% (inactive)
22 | Cc1ccc(S(=O)(=O)NCCCNc2nccc(-c3c(-c4ccccc4)nc4sccn34)n2)cc1 | 49% (inactive)
23 | COc1cc(OC)c(C(=O)/C=C/c2cccc(C#N)c2)c(OC)c1 | 14.8% (inactive)
24 | COc1ccc(C2CC(c3cccs3)=NN2c2ccc(S(=O)(=O)NC(=O)Nc3ccc(C)cc3)cc2)cc1 (configuration not stated) | 103% (inactive)
25 | O=S(=O)(NCCNc1nccc(-c2c(-c3ccccc3)nc3sccn23)n1)c1ccc(O)cc1 | 85.5% (inactive)
26 | CNC(=O)Cc1nc(-c2cccc(NS(=O)(=O)c3c(F)cccc3F)c2F)c(-c2ccnc(Nc3ccccc3)n2)s1 | 104% (inactive)
27 | O=c1[nH]c2ccccc2cc1-c1nnc(Cc2ccccc2)o1 | 89.8% (inactive)
28 | CCCCCCC[C@@H](O)CC(=O)N[C@H](CCCCN)C(=O)N[C@H](Cc1c[nH]c2ccccc12)C(=O)NC(CCCCN)C(=O)N[C@H](CC(C)C)C(=O)N[C@H](Cc1ccccc1)C(=O)N[C@H](CCCCN)C(=O)N[C@H](CCCCN)C(=O)N[C@H](CC(C)C)C(=O)N1CCCC1C(=O)N[C@H](CCCCN)C(=O)N[C@H](Cc1ccccc1)C(=O)N[C@H](CC(C)C)C(=O)N[C@H](Cc1c[nH]cn1)C(=O)N[C@H](CC(C)C)C(=O)N[C@H](C)C(=O)N[C@H](CCCCN)C(=O)N[C@H](CCCCN)C(=O)N[C@H](Cc1ccccc1)C(=O)O (some centres not stated) | -23.6% (active)
29 | Oc1ccc(Cl)cc1-c1cc(-c2ccc(Cl)cc2)n[nH]1 | 65.1% (inactive)
30 | CN1C(=O)[C@H]2c3c1cccc3[C@@]13NC(=O)O[C@H]1[C@H](CCC3(C)C)C2(C)C | 98.8% (inactive)
31 | Cc1cccc(-n2c(C)nc3ccc(NC(=O)NCCCl)cc3c2=O)c1 | 95.5% (inactive)
32 | COc1c(NC[C@H]2OC(O)[C@H](O)[C@@H](O)[C@@H]2O)c(=O)c1=O (some centres not stated) | 101% (inactive)
33 | COc1ccc(-c2nnc(COc3ccc(NS(=O)(=O)c4ccc(OC)cc4)cc3F)o2)cc1 | 55.3% (inactive)
34 | CCCOC(=O)C1(O)CCCC1 | 108% (inactive)
35 | Nc1c(C(=O)Nc2ccccc2)sc2nc3c(cc12)CN(Cc1ccccc1)CC3 | 71% (inactive)
36 | COc1cc(OC)cc(-c2n[nH]nc2-c2ccc3c(c2)OCO3)c1 | 3.37% (active)
37 | COc1cc(C(=O)/C=C/c2cc(C(=O)c3cc(OC)c(OC)c(OC)c3)ccc2OC)ccc1N | 1.57% (active)
